Compound activity (PubChem BioAssay)
Cruzain inh noDet: qHTS Assay for Promiscuous and Specific Inhibitors of Cruzain (without detergent); Potency, µM, for the others: max response, negative = inhibition, usual class: inhibitors; actives 2.3% (n = 200,000); Cruzipain (Trypanosoma cruzi), P25779; AID 1476, 2009; purified cruzain, Z-FR-AMC fluorescence, no detergent;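 also: plate controls were enzyme without inhibitor for no effect and buffer without enzyme for full effect; nearly all actives have a fitted effect of over 40% in size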
Target sequence (P25779 123-467 limits assumed): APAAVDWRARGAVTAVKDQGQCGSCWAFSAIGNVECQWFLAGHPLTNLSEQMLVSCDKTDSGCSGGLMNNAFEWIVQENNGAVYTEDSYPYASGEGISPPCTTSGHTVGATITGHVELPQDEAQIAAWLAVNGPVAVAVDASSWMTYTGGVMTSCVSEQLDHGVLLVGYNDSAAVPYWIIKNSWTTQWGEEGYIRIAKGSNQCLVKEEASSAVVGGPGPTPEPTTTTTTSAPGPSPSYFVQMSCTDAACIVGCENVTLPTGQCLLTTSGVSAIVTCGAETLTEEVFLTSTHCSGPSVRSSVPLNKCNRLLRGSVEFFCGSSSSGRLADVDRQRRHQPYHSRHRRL
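Detergent-free condition (0.00005% Triton X-100) in acetate buffer pH 5.5 with DTT. 1.5 nM enzyme and compound were pre-mixed 15 min, then 2 uM Z-FR-AMC substrate added; reaction progress from fluorescence change between first and third reads (60 s).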
Cruzain Triton: qHTS Assay for Promiscuous and Specific Inhibitors of Cruzain (with detergent) | purified cruzain, Z-FR-AMC fluorescence, 0.01% Triton | Cruzipain (Trypanosoma cruzi), P25779 | Potency, µM, for inactives: max response, negative = inhibition, hits mostly inhibitors | actives 0.43% (n = 200,000);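 also: plate controls were neutral wells for no effect and buffer without enzyme for full effect; nearly all actives have a fitted effect of over 40% in size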
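Enzyme 1.5 nM, Z-FR-AMC 2 uM, NaOAc 100 mM pH 5.5, DTT 5 mM, Triton X-100 0.01%; 15 min RT compound preincubation; kinetic ex360/em450, 60 s delta.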
Numbers without * were called inactive; ? = inconclusive. An excerpt weighted towards active compounds, which were near 2.5% of everything screened. Calls follow the shape of the dose curve; as a rule, active = well fitted curve in the direction sought with a large enough effect; inconclusive = small, poorly fitted or top-dose-only effect, or another doubt; inactive = no such curve, though single readings can be large; an effect the other way counts as inactive or inconclusive. Potency is read from the fitted curve at half-maximal effect.

SMILES | Cruzain inh noDet | Cruzain Triton
COc1ccccc1Nc1nc(C)nc(N)c1S(=O)(=O)c1ccccc1 | -12% | -3%
Nc1nc(N)c(N=Nc2ccc(C(=O)O)c(O)c2)c(N)n1 | 6% | -2%
O=C1CC(c2ccc(Br)cc2)c2c(c3ccccc3oc2=O)O1 (stereo unspecified) | -18% | -5%
COc1ccc(CNC(=O)Cn2ccc3cc(S(=O)(=O)N4CCCCC4)ccc32)cc1OC | ? | -6%
COC(=O)c1ccccc1NC(=O)c1ccc(-c2ccc(Br)cc2)o1 | 7.9µM* | -13%
Cc1sc(NC(=O)/C=C/C(=O)O)c(C(N)=O)c1-c1ccc(C(C)(C)C)cc1 | -2% | -8%
Cc1n[nH]c(=S)n1/N=C/c1ccc(OCc2ccc(Cl)cc2Cl)cc1 | -14% | -2%
CCn1c(=O)n(CC)c2cc(N3CCCCC3)c(NC(=O)Nc3ccccc3Cl)cc21 | ? | -6%
COc1cccc(Cn2c(CNC(=O)c3cc([N+](=O)[O-])ccc3Cl)nc3cccnc32)c1 | -20% | -14%
CCn1cc(/C=N/NC(=O)c2cc3c(ccc4ccccc43)o2)c2ccccc21 | 7.9µM* | -2%
CCOC(=O)C1=C(N)n2c(s/c(=C\c3cccs3)c2=O)=C(C(=O)OCC)C1c1cccs1 (stereo unspecified) | 2µM* | -4%
Cc1nc2c(C(=O)NCc3ccc4c(c3)OCO4)cnn2c(C)c1Cc1ccc(F)cc1Cl | 16µM* | -7%
Cc1cc(C(=O)COC(=O)c2cc(Cl)ccc2N)c(C)n1Cc1ccco1 | 25µM* | -10%
COc1nc(-c2ccccc2Cl)ccc1C#N | -7% | -3%
O=C(Cc1nnc(NC(=O)Nc2ccc(Cl)cc2)s1)NCc1ccccc1 | 10µM* | 1%
CCc1cc2cc3c(cc2nc1SCC(=O)Nc1cc(C)on1)OCO3 | 25µM* | -2%
CCOc1ccc(CCNc2ncnc3onc(-c4ccc(Cl)cc4)c23)cc1 | 0% | -2%
Oc1[nH]c(=S)sc1/C=C1\C(c2ccccc2)=Nc2ccccc21 | 25µM* | -9%
COc1ccc(-c2cc3ccc(O)c(CN4CCC(C)CC4)c3oc2=O)cc1 | 18% | 0%
O=C(N/N=C/c1cn(-c2cccs2)nc1-c1ccccc1)c1ccccc1Br | ? | -4%
COc1ccc(S(=O)(=O)N2CCC(c3nc4ccccc4s3)CC2)cc1OC | 1% | 5%
O=C(CNC(=O)c1cccs1)OCC(=O)c1ccccc1 | -5% | -9%
CC1CCc2c(sc(NC(=O)Cn3nc(C(F)(F)F)c4c3CCCCC4)c2C#N)C1 (stereo unspecified) | 20µM* | 2%
CC(C)CCNC(=O)[C@H](CC(C)C)NC(=O)[C@H]1O[C@@H]1C(=O)O | 0.1µM* | 0.1µM*
CC(=O)c1cccc(NC(=O)c2cc(-c3ccc(C)cc3)on2)c1 | 25µM* | 1%
SMILES | Cruzain inh noDet | Cruzain Triton
CCOC(=O)c1cc(-c2ccccc2)n(CC(=O)NCc2ccccc2OC)c1C | -2% | 1%
CCCCC(=O)Nc1nc(C)c(-c2csc(Nc3ccccc3OC)n2)s1 | ? | -3%
CS(=O)(=O)CC[C@@H](C(=O)NCCc1ccccc1)N1Cc2ccccc2C1=O | -4% | 0%
O=C(NCc1cccc(Cl)c1)C1CCCN(c2ncnc3onc(-c4ccc(F)cc4)c23)C1 (stereo unspecified) | -2% | -3%
CC1=C(C(=O)Nc2ccc(C)cc2C)C(c2cccs2)n2nc(SCc3ccc(Cl)cc3)nc2N1 (stereo unspecified) | 3% | 0%
Clc1ccccc1Cn1nnc2c(N3CCCC3)ncnc21 | -15% | -5%
CCOC(=O)C1CCN(C(=O)Cn2c(=O)oc3cc(S(=O)(=O)N4CCC(C)CC4)ccc32)CC1 | -5% | 1%
COc1ccccc1CNc1nc2c(S(=O)(=O)c3ccc(C)c(C)c3)nnn2c2ccc(Cl)cc12 | -6% | 0%
Cc1cc(NC(=O)CSc2nc3ccccc3c(=O)n2C2CCCC2)no1 | 0% | -2%
COc1ccc(-n2c(/C=C/c3cccc4ccccc34)nc3ccccc3c2=O)cc1OC | ? | -3%
O=C(COC(=O)c1cccs1)Nc1nc(-c2ccccc2)cs1 | 10µM* | 0%
C=C[C@@H]1CN2CC[C@H]1CC2[C@H](O)c1ccnc2ccccc12 (stereo partly specified) | -3% | 4%
O=C(c1ccc2nc(-c3ccco3)c(-c3ccco3)nc2c1)N1CCC2(CC1)OCCO2 | ? | 25µM*
O=C(Cn1c(O)c(/C=C2\C=Nc3ccccc32)sc1=O)Nc1ccc2c(c1)OCO2 | 5µM* | 0%
CCCNC(=O)c1cc2c3ccccc3n(C)c2s1 | -2% | -18%
Nn1cnc2sc3c(c2c1=O)CCC3 | 1% | 0%
COc1ccc(C2Nc3ccc4ccccc4c3-c3c2c(=O)oc2ccccc32)cc1 (stereo unspecified) | 10µM* | 6%
N#Cc1c(/N=C/c2ccco2)oc(-c2ccccc2)c1-c1ccccc1 | -6% | -15%
CCCSCCCNC(=O)CN1C(=O)COc2ccc(S(=O)(=O)N3CCC(C)CC3)cc21 | 7% | 0%
Cc1ccc(C(=O)Nn2c(O)c(C=C3N=c4ccccc4=N3)sc2=S)cc1 | 0% | -3%
CCCCN(C)CCNC(=O)c1ccc2c(=O)n(CCc3ccccc3)c(=O)[nH]c2c1 | 11% | -2%
c1ccc2c(c1)nc(N1CCOCC1)c1nnnn12 | -12% | -1%
O=C(N/N=C/c1ccncc1)c1cccc(NC(=O)c2ccccc2Cl)c1 | -1% | -1%
Cc1ccc(-c2csc(NC(=S)NC(=O)c3cc4ccccc4o3)n2)cc1 | 6.3µM* | 0%
COc1cccc(/C=C/c2nc(C#N)c(NCCc3ccccc3)o2)c1 | 30% | -9%
SMILES | Cruzain inh noDet | Cruzain Triton
CSc1ccc(C(=S)N2CCN(C(c3ccccc3)c3ccccc3)CC2)cc1 | 4µM* | -2%
CC(=O)N1CC[n+]2c(-c3ccc(Cl)cc3)csc21 | -16% | ?
O=C1CCCc2cc(S(=O)(=O)N3CCCC(C(=O)Nc4ccc(F)c(Cl)c4)C3)ccc2N1 (stereo unspecified) | ? | -10%
O=[N+]([O-])c1ccc(CCNc2cccc3ccccc23)c([N+](=O)[O-])c1 | 25µM* | -1%
COc1ccc(NC(=O)C2C3CCC4C(CCC32)C4(Cl)Cl)cc1 (stereo unspecified) | 25µM* | 3%
O=C(COC(=O)c1cccc(S(=O)(=O)N2CCc3ccccc32)c1)Nc1ncc(Cl)cc1Cl | ? | -4%
Cc1ccc(N=Nc2c(O)ccc3cc(S(=O)(=O)O)ccc23)cc1 | ? | -14%
Cc1ccc(C)c2nc(SCC(=O)NCc3cccs3)c(C#N)cc12 | -19% | 5%
CC(=O)C1=C(C)NC(SCC(=O)c2cc(Cl)ccc2Cl)=C(C#N)C1c1ccco1 (stereo unspecified) | 25µM* | -18%
O=C(Nc1cccc(NC(=O)c2ccc(-c3ccc(Br)cc3)o2)c1)c1ccco1 | 32µM* | -7%
CC(=O)N1CCN(S(=O)(=O)c2cccc(C(=O)Nc3nc4c(s3)CCCC4)c2)CC1 | ? | -9%
CCc1ccccc1Nc1nn2c(=O)c3ccc(C(=O)NCCCOC(C)C)cc3nc2s1 | 5% | 0%
CCOc1ccccc1N=C1SC(CC(=O)Nc2ccc(OC)cc2OC)C(=O)N1CCC1=CCCCC1 (stereo unspecified) | ? | -4%
CCOc1cc(C2Sc3ccccc3NC3=C2C(=O)c2ccccc23)ccc1O (stereo unspecified) | -5% | -6%
